Rows were chosen to be rich in hits. Some 2.6% of all compounds tested hit in one or more screens of this group.
FID counter = counter-screen for HCV NS3 helicase inhibitors: DNA intercalator displacement; inhibition, % at 7.9 µM; 290,000 compounds, 0.17% hits; DNA fluorescent intercalator displacement, fluorescence; in the data active means inhibition above about 37%;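 further: higher means more ethidium bromide displaced from hairpin DNA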
GPR7 antag = antagonists of human GPR7 (neuropeptides B/W receptor 1) | P48145 | GPR7-expressing cells, fluorescence antagonist assay | inhibition, % at 4.4 µM | 290,000 compounds, 1.1% hits; in the data active means inhibition above about 16%, passing the limit was not always enough;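 further: cells stimulated with the agonist NPW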
Target sequence (P48145 whole entry, looked up): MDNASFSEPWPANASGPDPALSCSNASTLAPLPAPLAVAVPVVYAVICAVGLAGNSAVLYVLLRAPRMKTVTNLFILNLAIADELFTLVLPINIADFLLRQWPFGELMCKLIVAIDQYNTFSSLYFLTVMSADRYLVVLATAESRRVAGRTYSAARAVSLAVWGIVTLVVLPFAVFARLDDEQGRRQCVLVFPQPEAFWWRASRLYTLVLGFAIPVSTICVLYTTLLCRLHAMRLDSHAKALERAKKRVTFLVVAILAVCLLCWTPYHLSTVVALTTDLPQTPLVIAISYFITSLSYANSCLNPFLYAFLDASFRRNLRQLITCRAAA
BaF3 tox = reduces parental Ba/F3 cell viability, JAK2V617F counter-screen; inhibition, % at 5.6 µM; 220,000 compounds, 1.1% hits; AID 1486; CellTiter-Glo ATP luminescence;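 active means inhibition above a per-campaign cutoff, the mean inhibition of all tested compounds plus 3 SD, cut at about 27% in these data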
KLF5 inhibitor = inhibitors of KLF5 expression; DLD-1 KLF5 promoter-luciferase reporter, luminescence; 290,000 compounds, 0.23% hits; inhibition, % at 5 µM;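 active means inhibition above a per-plate limit of that plate's mean compound inhibition plus 3 SD, cut at about 60% in these data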;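 further: higher means less KLF5 promoter-driven luciferase light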
IEC-6 tox = counter-screen for KLF5 inhibitors: cytotoxicity in IEC-6 cells; inhibition, % at 5 µM; AID 1825; IEC-6 cytotoxicity, luminescence viability; 290,000 compounds, 0.78% hits
Ba/F3 V617F tox = loss of viability in JAK2V617F-driven Ba/F3 cells. inhibition, % at 5.6 µM. AID 1446. Ba/F3 EpoR-JAK2V617F viability, ATP luminescence. 220,000 compounds, 1.1% hits;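 active means inhibition above the campaign mean plus 3 SD over all tested compounds, cut at about 24% in these data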;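 further: cytokine-independent growth of Ba/F3 cells driven by EpoR plus mutant JAK2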
GPR7 antag conf = human GPR7 antagonism, confirmation assay; AID 1952; GPR7-expressing cells, calcium fluorescence antagonist mode; 2,400 compounds, 52% hits; shares compounds with GPR7 antag; inhibition, % at 4.4 µM; in the data active means inhibition above about 24%;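 further: stimulated with the GPR7 agonist NPW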
MCHR1 antagonist = MCHR1 (human) antagonism in GPR7 counter-screen; shares compounds with GPR7 antag; MCHR1-expressing cells, fluorescence antagonist assay; inhibition, % at 4.4 µM; 2,400 compounds, 62% hits; AID 2148
A number is an active result; i = inactive; nt = not tested or not shown. Unless noted, no stated cut-off is given here; in the data, active means inhibition above about 22%; inactive means the rest.

SMILES	FID counter	GPR7 antag	BaF3 tox	KLF5 inhibitor	IEC-6 tox	Ba/F3 V617F tox	GPR7 antag conf	MCHR1 antagonist
COc1ccc(CCNC(=O)COc2ccc(N(C)S(=O)(=O)c3ccc(Cl)cc3)cc2)cc1	i	i	i	i	i	i	nt	nt
COc1ccc2c(c1)C(=O)N(c1ccccc1)C(=O)C2	i	28	i	i	i	i	i	i
Cc1ccc(C)c(N2CCN(CCCNC(=O)CCC(=O)N3CCOc4ccc(Cl)cc43)CC2)c1	i	29	nt	i	i	nt	50	79
COC(=O)CNC(c1ccccc1)c1cc(C)ccc1NS(=O)(=O)c1ccc(C)cc1 (configuration not stated)	i	i	i	i	i	i	nt	nt
C/C(=N\NC(=O)Cc1ccc(Cl)cc1)c1ccc(F)cc1	i	i	nt	i	i	nt	nt	nt
N#CCC(=O)N/N=C\c1cccc(OC/C=C/c2ccccc2)c1	i	i	nt	i	i	nt	nt	nt
CCOc1ccccc1CNCCNC(=O)c1nonc1N	i	i	i	i	i	i	nt	nt
CS(=O)(=O)N1CCN(Cc2ccc(C(F)(F)F)cc2)CC1	i	i	i	i	i	i	nt	nt
COc1ccc(CNC(=O)c2cc(=O)c3ccccc3o2)cc1	i	i	nt	i	i	nt	nt	nt
OCCCCNCc1ccc(OCc2ccc(Cl)cc2Cl)cc1	i	38.6	27.1	i	i	59.1	66.5	58.5
COc1ccc(-c2noc(Cc3ccc(Cl)cc3)n2)cc1OC	i	25	i	i	i	i	i	i
O=C(c1ccc(N2CCN(C(=O)c3cccc(F)c3)CC2)cc1)c1cccc(F)c1	i	i	nt	i	i	nt	nt	nt
O=C(Nc1ccccc1F)c1c[nH]c(=O)[nH]c1=O	i	i	i	i	i	i	nt	nt
Cn1c(=O)oc2cc(S(=O)(=O)NCCC(=O)N3CC=C(c4ccccc4)CC3)ccc21	i	i	i	i	i	i	nt	nt
CSc1ccc2c(c1)N(CCC1CCCCN1C)c1ccccc1S2 (configuration not stated)	i	42.5	i	i	nt	i	76.4	83.3
CCOC(=O)c1ccc(NC2c3ncccc3C(=O)N2Cc2ccc(F)cc2)cc1 (configuration not stated)	i	i	i	i	i	i	nt	nt
Cc1nc2c(Cl)c(C)nn2c2c1CCC2	i	i	i	i	i	i	nt	nt
CCOC(=O)C1(Cc2ccc(OC)cc2)CCN(C(=O)c2cc(C)on2)CC1	i	25.1	nt	i	i	nt	i	i
Cc1ccc(C)c(OCC(=O)Nc2c[nH]c(=O)[nH]c2=O)c1	i	i	i	i	i	i	nt	nt
CC(C)(c1ccccc1)c1ccc(OCCN2CCOCC2)cc1	i	37.4	nt	i	i	nt	i	i
CC(=O)Nc1ccc2nc(-c3ccccc3)cn2c1	i	i	i	i	i	i	nt	nt
O=C(Nc1ccccn1)c1ccc([N+](=O)[O-])o1	i	i	i	i	i	i	nt	nt
CC(C)CNS(=O)(=O)c1ccc(CCC(=O)N2CCN(c3ccc(F)cc3)CC2)cc1	i	30	i	i	i	i	i	42
Cc1ccc(Cl)cc1NC(=O)NCc1cccnc1	i	i	nt	i	i	nt	nt	nt
O=C(c1ccc(F)cc1)N(NC(=O)C(O)(c1ccccc1)c1ccccc1)c1ccccc1	i	37.4	i	i	i	i	46.0	31.0
SMILES	FID counter	GPR7 antag	BaF3 tox	KLF5 inhibitor	IEC-6 tox	Ba/F3 V617F tox	GPR7 antag conf	MCHR1 antagonist
Cc1ccccc1C(=O)NCC(=O)Nc1ccccc1C(F)(F)F	i	i	i	i	i	i	nt	nt
COc1cccc2sc(Nc3nc(-c4cc5ccccc5oc4=O)cs3)nc12	i	i	i	i	i	i	nt	nt
O=C(CCC1CCCCC1)Nc1c2c(nn1-c1ccc(F)cc1)CS(=O)(=O)C2	i	32	i	i	i	i	43	29
COc1ccc(Nc2ccc(Nc3ccc(OC)cc3)nn2)cc1	i	92	i	i	i	i	85	89
COc1ccc(NC(=O)Cc2ccc(Cl)c(Cl)c2)cn1	i	i	i	i	i	i	nt	nt
CC(C)(C)NC(=O)C(c1ccc(O)cc1)N(Cc1ccccc1)C(=O)CCC(=O)Nc1nccs1 (configuration not stated)	i	i	nt	i	i	nt	nt	nt
CCOc1ccc(/C=C/c2nc(C#N)c(NCCCN(C)C)o2)cc1	i	i	nt	i	i	nt	nt	nt

Screening results (PubChem BioAssay)
